From PubChem BioAssay AID463173 (ICCB-Longwood Screening Facility, Harvard Medical School, 2010)
In all, about 52,000 compounds went through this assay and about 4,300 (8.3%) were called active. Cut-off read from the data, not from the text of the source: active = survival mostly below about 52% (no sharp cut-off); inactive = mostly above about 56%. The list comes from a sample in which actives are over-represented; it also holds similar structures and randomly drawn compounds.

tested on: DeltatarO mutant; experiment: growth inhibition of S. aureus wild type versus tarO mutant, primary screen, teichoic acid synthesis inhibitors, RN4220, OD600 (AID 463173); settings: OD600, 18 h, active compounds read low, screened at 18.75 µg/mL (by protocol)

| SMILES | survival |
| --- | --- |
| Cc1ccc2onc(CC(=O)Nc3cccc(C(F)(F)F)c3)c2c1 | 54% (inactive) |
| CCOC(=O)c1cc2oc(C)cc2n1CC(=O)N(C)C1CCCCC1 | 92% (inactive) |
| CCOCCCNC(=O)c1c[nH]c2ccc(S(=O)(=O)Nc3cccc(Cl)c3C)cc2c1=O | 93% (inactive) |
| Cc1ccc(C)c(N2C(=O)N(Cc3cccc(C(F)(F)F)c3)c3ccccc3S2(=O)=O)c1 | 88% (inactive) |
| O=C(Cn1c(=O)n(-c2cccc(Cl)c2)c(=O)c2sc3ccccc3c21)NC1CCCCC1 | 127% (inactive) |
| O=C(O)CCOc1ccc2c(c1)OCCO2 | 82% (inactive) |
| COc1cccc(NC(=O)CC2NCCNC2=O)c1 (stereo not drawn) | 84% (inactive) |
| CCc1ccc(C2N=C(N)Nc3nc4ccccc4n32)cc1 (stereo not drawn) | 137% (inactive) |
| COc1ccc(C(=O)NCCn2cc(SCC(=O)Nc3ccc4c(c3)OCCO4)c3ccccc32)cc1 | 153% (inactive) |
| Cc1ccc(-c2nsc(NC(=O)c3oc4cc(C)c(Cl)cc4c3C)n2)cc1 | 74% (inactive) |
| Cc1cccc(C(=O)N(Cc2ccco2)Cc2ccccc2F)c1 | 102% (inactive) |
| COc1ccc(CNC(=O)c2cn(-c3cccc(OC)c3)c(=O)c3ccccc23)cc1 | 67% (inactive) |
| COC(=O)c1ccccc1NC(=O)c1cnc(Nc2ccc(OC)cc2)c2ccccc12 | 61% (inactive) |
| CN(C)c1ccc(-c2nc(-c3cccs3)c(-c3cccs3)[nH]2)cc1 | 47% (active) |
| O=C(Cn1c(CC(=O)N2CCCC2)nc2ccccc21)NCc1ccccc1 | 64% (active) |
| CCOC(=O)c1cnc(NCc2ccc(Cl)cc2)c2ccccc12 | 91% (inactive) |
| Cc1c(Cl)cccc1NC(=O)Cn1nc(C(F)(F)F)c2c1CCC2 | 73% (inactive) |
| COC(=O)CN1C(=O)C(C)(C)c2cc(S(=O)(=O)Nc3ccc(C(C)C)cc3)ccc21 | 79% (inactive) |
| CCOC(=O)c1[nH]c2ccccc2c1NC(=O)c1cc(OC)cc(OC)c1 | 48% (active) |
| CCCCNC(=O)CSc1nc2nc(C)c(Cc3ccccc3C)c(C)n2n1 | 39% (active) |
| CC1Cc2ccccc2N1S(=O)(=O)c1nnc(NC(=O)c2ccccc2)s1 (stereo not drawn) | 12% (active) |
| Cc1ccc(C(=O)N2CC(=O)Nc3ccc(Br)cc3C2c2ccc(F)cc2)cc1C (stereo not drawn) | 66% (inactive) |

| SMILES | survival |
| --- | --- |
| Cc1ccc(OCC(=O)Nc2ccc3c(c2)sc(=O)n3C)cc1 | 110% (inactive) |
| Cc1ccc(Nc2c(-c3ccsc3)nc3cccc(C)n23)cc1 | 25% (active) |
| O=C(c1cnc(N2CCCCC2)c2ccccc12)N1CCN(c2ccccc2F)CC1 | 75% (inactive) |
| CC(=O)Nc1c(C)nn(-c2ccccc2)c1N1CCC(C(=O)NCc2cccc(Cl)c2)CC1 | 84% (inactive) |
| Cc1ccc(C(=O)COC(=O)c2cc(-c3ccccc3)nc3ccccc23)cc1C | 125% (inactive) |
| CN1C(=O)Cc2cc(S(=O)(=O)N3CCN(c4cccc(C(F)(F)F)c4)CC3)ccc21 | 116% (inactive) |
| CCn1cc(C(=O)NCc2ccc(Cl)cc2)c(=O)c2cc(S(=O)(=O)N3CCc4ccccc4C3)ccc21 | 64% (inactive) |
| CCn1c(C(=O)N2CCC(C(=O)N3CCN(c4ccc(OC)cc4)CC3)CC2)cc2sccc21 | 49% (active) |
| CCS(=O)(=O)N1CCC(C(=O)NCCC(C)C)CC1 | 87% (inactive) |
| Cc1ccc(C(=O)Nc2cc(-c3nc4cc(Cl)ccc4o3)ccc2C)c(C)c1 | 85% (inactive) |
| COc1cccc(-c2cc(C(=O)N3CCN(c4ccc(F)cc4)CC3)no2)c1 | 44% (active) |
| Cc1nn(-c2ccccc2)c2sc(C(=O)Nc3cccc(O)c3)cc12 | 5% (active) |
| CCOC(=O)c1c(NC(=O)CS(=O)(=O)c2ccc(Cl)cc2)sc2c1CCCC2 | 77% (inactive) |
| CCOC(=O)c1c(NC(=O)c2ccc(S(=O)(=O)N(CC(C)C)CC(C)C)cc2)sc2c1CCN(C(=O)OCC)C2 | 124% (inactive) |
| Cc1nc(N2CCCC2)ncc1C(=O)Nc1ccc(F)cc1F | 90% (inactive) |
| COc1ccc(CCNC(=O)c2cc(=O)c3ccc(C)cc3o2)cc1OC | 62% (inactive) |
| CCCCNC(=O)c1[nH]c2ccccc2c1Sc1ccc(C)cc1 | 75% (inactive) |
| CCCCCOc1ccc(NC(=O)Cn2c(-c3cncs3)nc3ccccc32)cc1 | 86% (inactive) |
| Cc1cc(C)n(-c2nc3ccccc3nc2Nc2cc(C(=O)O)ccc2C)n1 | 42% (active) |
| CCc1ccc2ncc3c(-c4ccc(C)cc4)nn(CC(=O)Nc4ccc(C)cc4)c3c2c1 | 55% (inactive) |
| Cc1cc(C)c2oc(C(=O)Nc3ccc(S(=O)(=O)N4CCC(C)CC4)cc3)cc(=O)c2c1 | 48% (inactive) |
| CCOC(=O)c1c(-c2ccccc2)oc2ccc(NS(=O)(=O)c3ccc(OC)cc3)cc12 | 60% (inactive) |

| SMILES | survival |
| --- | --- |
| COc1cc(Cl)c(NS(=O)(=O)c2ccc3[nH]c(=O)ccc3c2)c(OC)c1 | 102% (inactive) |
| CC(=O)c1ccc(-n2c(CCC(=O)O)ccc2-c2cccs2)cc1 | 65% (inactive) |
| Cn1c(=O)c2c(-c3ccc(Cl)cc3)n(Cc3ccc(Cl)cc3)cc2n(C)c1=O | 56% (inactive) |
| Cc1ccc(-c2nn(CC(=O)NCc3ccccc3)c3c2cnc2ccc(F)cc23)cc1C | 75% (inactive) |
| O=S(=O)(NCCc1ccccc1)c1ccc(N2CCCCS2(=O)=O)cc1 | 52% (active) |
| Cc1ccc(NC(=O)c2nc(S(C)(=O)=O)ncc2N(Cc2ccco2)Cc2ccco2)cc1 | 44% (inactive) |
| Cc1ccc(-n2c(SCC(=O)O)nc3sc4c(c3c2=O)CCCC4)cc1 | 90% (inactive) |
| CCCCOc1ccc(Cn2c(=O)oc3ccccc32)cc1 | 127% (inactive) |
| OCc1nc2ccccc2n1Cc1ccccc1Cl | 74% (inactive) |
| O=C(NCc1ccccc1Cl)c1cc2c(s1)-c1ccccc1SC2 | 65% (inactive) |
| O=c1c2c(nc3n1CCCS3)-c1ccccc1CC21CCCC1 | 73% (inactive) |
| COc1ccc(OCC(=O)OC2CCN(C)CC2)cc1 | 112% (inactive) |
| COc1cccc(-c2nc(CS(=O)CC(=O)N3CCN(c4cccc(C(F)(F)F)c4)CC3)c(C)o2)c1 (stereo not drawn) | 0% (active) |
| Cc1ccc(NS(=O)(=O)c2ccc3c(c2)CCCN3C(=O)C2CCC2)c(C)c1 | 85% (inactive) |
| O=C(Nc1cccc(C(F)(F)F)c1)N1CCC(CN2CCCCCC2)CC1 | 83% (inactive) |
| COc1ccc(-c2nc3cc(C)ccn3c2NC(=O)c2ccc(C)c(C)c2)cc1 | 68% (inactive) |
| COc1cc(OC)c(NC(=O)C(C)n2nc(-c3ccc(C)c(C)c3)ccc2=O)cc1Cl (stereo not drawn) | 64% (inactive) |
| COc1ccc(-c2coc3c2c(C)cc2oc(=O)c(CC(=O)O)c(C)c23)cc1 | 42% (active) |
| CCN(CC)C(=O)Cn1ncc2c([nH]c3ccccc32)c1=O | 118% (inactive) |
| COC(=O)C1C(=O)C2=C(CC1C)Nc1ccccc1NC2c1ccc(N(C)C)cc1 (stereo not drawn) | 79% (inactive) |
| COc1cccc(C2=C(C(C)=O)Sc3nnc(C4CCCCC4)n3N2C(C)=O)c1 | 81% (inactive) |
| Cc1ccc(N(C)S(=O)(=O)c2ccc3c(c2)C(C)(C)C(=O)N3C)cc1C | 80% (inactive) |

| SMILES | survival |
| --- | --- |
| O=C(c1ccccc1)n1nc(-c2ccco2)nc1NCc1cccs1 | 81% (inactive) |
| O=c1[nH]nc(-c2ccccc2)c2cc3c(=O)[nH]nc(-c4ccccc4)c3cc12 | 100% (inactive) |
| CCN(C(=O)c1cn(-c2ccc(OC)cc2)c(=O)c2ccccc12)c1cccc(Cl)c1 | 103% (inactive) |
| COc1ccc(N(CC(C)C)S(=O)(=O)c2nnc(NC(=O)c3ccco3)s2)cc1 | 41% (active) |
| COc1ccccc1NC(=O)CCn1cnc2ccccc2c1=O | 92% (inactive) |
| Cc1ccc(CNC(=O)Cn2c3ncccc3c(=O)n2-c2ccccc2)cc1 | 81% (inactive) |
| Cc1ccc(-n2ncc(C(=O)NCCN3CCc4ccccc4C3)c2C2CCNCC2)cc1C | 95% (inactive) |
| Cc1ccc(S(=O)(=O)N(CC(=O)Nc2cccnc2)c2cc(Cl)ccc2C)cc1 | 78% (inactive) |
| Cc1cccc(OCC(=O)Nc2ccccc2OCc2cc(=O)n3cc(C)ccc3n2)c1 | 94% (inactive) |
| COc1ccc(CCNC(=O)c2cc3c(=O)n4cccc(C)c4nc3n2C)cc1 | 67% (inactive) |
| COc1ccccc1-n1c(SCC(=O)Nc2ccc(C)cc2)nc(O)cc1=O | 61% (inactive) |
| Cc1ccccc1NC(=O)Nc1csc2c1CCCC2 | 29% (active) |
| O=C(Nc1cc2c(cc1C(=O)c1ccccc1Cl)OCCO2)c1ccccc1 | 113% (inactive) |
| CCc1ccc(CN(Cc2ccco2)C(=O)c2cc(-c3ccc(Cl)cc3)on2)cc1 | 75% (inactive) |
| CCOC(=O)c1ccc(NC(=O)CN2C(=O)C(C)(C)c3ccccc32)cc1 | 115% (inactive) |
| COc1cccc(CNC(=O)COc2cc(=O)n(C)c3ccccc23)c1 | 72% (inactive) |
| COc1ccc2[nH]c(=O)c(CN(C3CCCC3)S(=O)(=O)c3cccc4nsnc34)cc2c1 | 96% (inactive) |
| COc1ccc(CNC(=O)CSc2n[nH]c(-c3ccc(F)cc3)n2)cc1 | 109% (inactive) |
| CSc1nc2sc3c(c2c(=O)n1-c1ccc(C)cc1)CCCC3 | 39% (active) |
| Cc1cccc(OCCCn2c(CCNC(=O)C(C)(C)C)nc3ccccc32)c1 | 77% (inactive) |
| COc1ccc(Cl)c2sc(NC(=O)c3ccc(S(=O)(=O)N4CCOCC4)cc3)nc12 | 69% (inactive) |
| Cc1ccc2[nH]c3c(=O)n(CC(=O)NC(C)C)ncc3c2c1 | 6% (active) |
